In the OligoGym collection:

What follows are sequences tested against CHRM2 (assay: pooled miR-30 sensor sort-seq; sequence = guide strand). Settings: shRNA.
Also: reference of the scale not given here.

Row | Sequence | sensor-assay potency score (higher = more potent)
1 | TATTCTGCTTTTCATCTCCATT | -1.16
2 | TTTGTGGTCCGCTTGACTGGGT | -0.403
3 | TTTTGTGGTCCGCTTGACTGGG | 0.0688
4 | TCATCTTCACAATCTTGCGGGC | -0.203
5 | TATAAGGACTTGTAAGAGCCAG | -0.37
6 | TTGGCTTCACTATCCTTCCTTG | -0.217
7 | TTCTTGTCCTTCTTTATCCTGC | -0.0112
8 | TTTAATGGAAACCATGACTAGG | -0.722
9 | TTCTTTATCCTGCTCTTGCTGG | -0.363

Each sequence was assayed against CHRNA1 in the same assay as above. Settings: shRNA.

Row | Sequence | sensor-assay potency score (higher = more potent)
10 | TAGCAAAGTCACCATCTGCATT | -1.03
11 | TACTTCATCCACATTGATGAGC | -0.906
12 | TTGTCTTGCTTTTCTCTGGATG | -0.807
13 | TAGACAAATCTTCCTCTCCTGC | -0.927
14 | TAGCTTTGCCACCAGACGGGTC | -1.08
15 | ATTGATGAGCTGTATCAGCTGC | 0.306
16 | TAGCTTTTAAAGATGGCTGGAG | -0.126
17 | TTGATGGCCACGACAGAGCCGT | -0.893
18 | TAACACGTTTGATAAGTGCGAG | -0.52
19 | TTGCAACGTACTTCCACTCTGC | 0.505
20 | TTTTTTAGTGATTAGTTTCATT | -0.783
21 | TTAGAACATCAGCAACTCCCTA | -0.4
22 | TTGACAATAGCAAAGTCACCAT | -0.507
23 | ATTTACTTCATCCACATTGATG | -1.52
24 | TTCTTAGTAGGTACAAAACTGA | -0.855
25 | TAGAACATCAGCAACTCCCTAG | 0.223
26 | TTTGTCTTGCTTTTCTCTGGAT | -0.428
27 | TAGGTCACGGAGTGCTTCCAGC | -1.17
28 | TACTGCTTCCTCTCTCTCCAAA | -0.987
29 | TAAGCAAAGAATACACTTCATT | -1.02
30 | TACTGCAGGAGCACTTTGGTGA | 0.163
31 | TAAGTATGGAATATAACACGTT | -0.0814
32 | TATAACAGCAATGACAATGCAA | 0.464
33 | TTCATCCACATTGATGAGCTGT | -0.162

Each sequence was assayed against CHRNE in the same assay as above. Settings: shRNA.

Row | Sequence | sensor-assay potency score (higher = more potent)
34 | TCAAACACGAGCTCGCTCCGTG | -0.0514
35 | ATAGTTGTTGAAGAGATGGTGA | 0.0987
36 | TTGCCGTCGTTGTCTACGGCAA | -1.16
37 | TTGCTTTCTGTCAGTACTGTAG | -0.702
38 | TCGATCTTGTTGATGGTCTTGC | 0.161
39 | TATACCCCCAAAGTCGTCCTTG | -0.579
